Changes are numbered by the printed parent chain. The full ranking holds about 5,800 sequences; the median of “enrichment r” is about 0.68, and the highest 2% start at about 11. Many of the other results were omitted from the sample, so the highest values are more common in it than they were.

Here are results for 18 molecules from paper PMC12136788.

The labels stand for the following.
B1: chr10:62095068:62095169:+|3pUTR|ENSG00000150347|msi1|FALSE|unique (ssRNA)
RNA: GGGAGUUCUACAGUCCGACGAUCCCAUUUGCUUCAAUUAAUUAUUUACCUUCCUGUGGAAUAAUAUAUAUAUAUAUAUUUAAUAGAACCAUAGAUAGACUAGUAGAAUUUAGAUUAUAAAUGUGUGAGUGCAGAUUAUCCUGCCAACAGAGGAUUGAGCAUCA
B2: chr15:34978960:34979061:-|3pUTR|ENSG00000198146|msi1|FALSE|unique (ssRNA)
RNA: GGGAGUUCUACAGUCCGACGAUCGCCCUCUGUAUCCAUGUACUCUGCAUCUGUGGAUUAAACCAAUUGCAGAUCAAAAAUAUUAGAAAAAAUAAAAAUAAUACAAAUAAAAAUACAGUAUAACAGUUAUUUAAAUAGCAUUUACAACAGAGGAUUGAGCAUCA
B3: chr5:72209348:72209524:+|3pUTR|ENSG00000131711|msi1_unk|FALSE|overlapping (ssRNA)
RNA: GGGAGUUCUACAGUCCGACGAUCUUAUGUCUUAUAAUCCUGCAUCACUUCUAUCCUAUCCAGUCAUAUCUAAUGUAGAAAAUUAGUUUCCAGUGAAAGUAAUAUGUAGUGCUUUUAUGAUAUUUGUGUGCAAUAUCCCCUCUUCAACAGAGGAUUGAGCAUCA
B4: chr14:53043751:53043854:-|3pUTR|ENSG00000100523|unk|FALSE|unique (ssRNA)
RNA: GGGAGUUCUACAGUCCGACGAUCACUUAGAUUAAAUCUUGCUUUAUUUUUACUUUAAAAUUAGUCUUGCUAAGGCCUUAUGUUAGUUCAUACUUUCUUUUCAACAGUAAUCUUGUUUAUAAUCCAGUGUUUCUGUGUUUUAGGCAACAGAGGAUUGAGCAUCA
B5: chr9:123379744:123379845:-|3pUTR|ENSG00000119522|msi1|total|mutant (ssRNA)
RNA: GGGAGUUCUACAGUCCGACGAUCGUGUUUCAGCACCGAUUCCAGUUUCGCACCCUGGGCAGACCCCCAGGCCCCAUCCGGGACCGGGCAGAGGAGGUGCUGGCGGCCCCAGGGAAGGAGGGUGUGUACCCCAAGGCCCCCUGGCAACAGAGGAUUGAGCAUCA
B6: chr3:98797553:98797658:-|3pUTR|ENSG00000057019|msi1|total|mutant (ssRNA)
RNA: GGGAGUUCUACAGUCCGACGAUCAUUUCAUUCAUUGAAGAAUCAAUACAUAUUUUGUUUCAAAAUGUUUGAAACAAAAGACACCGAUGGCCGACUUUUAUUAAAACAUAUAUGGAUGUGGAAAGCACAUAUAUUAAUGCAGUCCAACAGAGGAUUGAGCAUCA
B7: chr15:52550718:52550819:-|3pUTR|ENSG00000128989|msi1|FALSE|unique (ssRNA)
RNA: GGGAGUUCUACAGUCCGACGAUCUUUAUAUAAACUUUUUAAAUGUAGAAACUUUUUACUUCCACACUCAGUUUUGGAGACCCUAGAAUAAAAGGCUUCAAUACUCUGCAUUCCAUGCCCUCUGCCACCUGCUUUUUUUUCCCCCAACAGAGGAUUGAGCAUCA
B8: chrX:100674576:100674677:+|3pUTR|ENSG00000102359|msi1|FALSE|bound_elsewhere (ssRNA)
RNA: GGGAGUUCUACAGUCCGACGAUCUUGCAAUCCACACCAAAUCAAUCUUUGAAAACAUUCCUCCAUUCGGUUCAUACAUACAGUAGAAACCACUGUGGCUGCCCUUAAUCCAGUGUGCUUAUAGGAAAUCAGUUAGCAGCUGACCAACAGAGGAUUGAGCAUCA
B9: chr7:7607225:7607326:+|3pUTR|ENSG00000164654|msi1|total|mutant (ssRNA)
RNA: GGGAGUUCUACAGUCCGACGAUCUUUGAGUGAUUUUGAUAUGCUUCACAGAGACAAAUGCUGCCAAAAUAAACAUCGAAGUACCGACAUGAGUUCUGUUCAGCAGGUUGAAAAGUCUGAUUCCGAAAAACUUUCUAAGUUUUGCAACAGAGGAUUGAGCAUCA
B10: chr3:129431351:129431457:-|3pUTR|ENSG00000129071|unk|FALSE|unique (ssRNA)
RNA: GGGAGUUCUACAGUCCGACGAUCACUUCAAAAAAGCUUAAUUAAGUACAACCAACCACCUUUCCAGCCAUAGAGAUUUUAAUUAGCCCAACUAGAAGCCUAGUGUGUGUGCUUUCUUAAUGUGUGUGCCAAUGGUGGAUCUUUCAACAGAGGAUUGAGCAUCA
B11: chr5:154817497:154817598:+|3pUTR|ENSG00000155506|msi1_unk|FALSE|overlapping (ssRNA)
RNA: GGGAGUUCUACAGUCCGACGAUCUUAUUGAGAGUAUCUGCUUUCCAGGCUGAAGUGAUUCAUUCAUUAUUCUAGUCCUGCUUUAGUCCUUUGUAAUUUGUGGUAAUUAUGCUUUUCUUUUUAAUACAAAAAAAUGUAUAAAAACAACAGAGGAUUGAGCAUCA
B12: chr14:44928120:44928223:-|3pUTR|ENSG00000179454|unk|FALSE|unique (ssRNA)
RNA: GGGAGUUCUACAGUCCGACGAUCUAGUACAGCAGGCCUCCCAGUGCUGAUGUAAAUAUUUGAGCAGUGUUUAGUACCAUUCUUAGUGCAUAUUAAUUUUUUUAUAUAUCCUUAUAAUUUUAGUUUUUUAAGAUCUUUGCUUUUCAACAGAGGAUUGAGCAUCA
B13: chr14:44928120:44928223:-|3pUTR|ENSG00000179454|unk|total|mutant (ssRNA)
RNA: B12 RNA with U24C, A25C, U71C, A72C, U83C, A84C, U120C, A121C
B14: chr12:54238554:54238587:-|3pUTR|ENSG00000094916|msi1_unk|FALSE|overlapping (ssRNA)
RNA: GGGAGUUCUACAGUCCGACGAUCGGGAGCACCCAUUUUAAACCUGGAGAGAACCAUGAUGUUUUCUUCUUCAAAUAACAAUCUAGUUUUUUUUCCCCCAGUACUAAAAUUGUAUUGUCUUUCAGACAAUAUAAUUUUUAUUUACAACAGAGGAUUGAGCAUCA
B15: chr10:73916565:73916770:+|3pUTR|ENSG00000122861|msi1|total|mutant (ssRNA)
RNA: GGGAGUUCUACAGUCCGACGAUCCUGGUUGUCAUUUUUGCAGCCGAGUCAUCUCCAUCAGCUGUAAGAAGAGACUGGGAAGACCGGCUCUGCACAGAUGGAUUUGCCUGUGCCACCCACCAGGGCGAACGACAACCGCUUUACCAACAGAGGAUUGAGCAUCA
B16: chr10:72012227:72012328:+|3pUTR|ENSG00000122863|msi1|total|mutant (ssRNA)
RNA: GGGAGUUCUACAGUCCGACGAUCCAAUGGAAGGAGCUUCAGCAGGAGGUCCUUCCCAGAAGGUUGAUUCUUGGCCUGGGUGGCCGAGGAGAUAUCCUGACCCUAAAGUCUUCCAGCCCCGGGUCAUCCUCUCCUAUACCCGGGCAACAGAGGAUUGAGCAUCA
B17: chr1:18907414:18907603:-|3pUTR|ENSG00000169991|msi1|total|mutant (ssRNA)
RNA: GGGAGUUCUACAGUCCGACGAUCCCUUGAUUUCCCUGAUAACUUGAUGUUCUUCCCUCCCUCGCCAGCCAACAACCGAGGCUCCGAGAUCUGUAAUUUCUCUGUGAGAAAGUCUGAAGGGGCCAGGCCUGGUCUCUGCUCCCUCAACAGAGGAUUGAGCAUCA
B18: chr1:42176760:42176861:-|3pUTR|ENSG00000198815|msi1|total|mutant (ssRNA)
RNA: GGGAGUUCUACAGUCCGACGAUCGUCGCUCAGAUGUCCUUUGAAGUGGGAGGGAAUCAAUCCGGGGAUAAUUUCAAAUGGAACCGAGUAUUUUGAUAUUGUUCAUUCAGAGGGUGAUGUGUACAUAUCUAUAUUGUAUAUAUGCAACAGAGGAUUGAGCAUCA

The assay addresses T1, UNK ZnF1-6 (called full-length) (human, UniProt Q9C0B0 30-357).
T1 sequence: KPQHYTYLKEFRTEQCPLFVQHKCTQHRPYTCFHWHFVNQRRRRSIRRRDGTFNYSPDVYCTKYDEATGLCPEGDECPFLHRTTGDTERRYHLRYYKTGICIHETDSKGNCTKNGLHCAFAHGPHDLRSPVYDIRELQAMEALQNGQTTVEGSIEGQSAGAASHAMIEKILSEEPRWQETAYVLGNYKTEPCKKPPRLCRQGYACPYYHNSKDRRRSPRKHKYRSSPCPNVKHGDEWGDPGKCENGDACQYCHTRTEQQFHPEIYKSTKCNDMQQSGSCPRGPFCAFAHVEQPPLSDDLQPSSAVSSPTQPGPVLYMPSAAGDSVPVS
Kind of assay: nsRBNS (natural sequence RNA bind-n-seq); RBNS binding buffer (assumed for nsRBNS): 25 mM Tris pH 7.5, 150 mM KCl, 3 mM MgCl2, 0.01% Triton X-100, 500 ug/ml BSA, 20 U/ml SUPERase-In, 4 C; UNK is unkempt and MSI1 is Musashi-1; names of the RNAs are library labels; protein concentration not given here; high values mean tight binding.
B1 yielded a binding signal of 15.6 enrichment R.
With B2, the binding signal stood at 22.2 enrichment R.
Turning to B3, the binding signal amounted to 1.93 enrichment R.
As to B4, the binding signal amounted to 15 enrichment R.
Turning to B5, the binding signal was 0.59 enrichment R.
The molecule B6 came in with a binding signal of 0.53 enrichment R.
B7 had a binding signal of 3.77 enrichment R.
In the case of B8 it was 0.532 enrichment R.
In the case of B9, the binding signal was found to be 0.348 enrichment R.
Take B10: the binding signal turned out to be 5.99 enrichment R.
With B11, the binding signal amounted to 1.93 enrichment R.
The result for B12 reads 213 enrichment R; that for B13, 7.31 enrichment R; that for B14, 9 enrichment R.
B15 returned a binding signal of 0.561 enrichment R.
As to B16, the binding signal was found to be 0.492 enrichment R.
Regarding B17, the binding signal worked out at 0.733 enrichment R.
Regarding B18, the binding signal came to 1.09 enrichment R.
